Experimental findings from PubChem BioAssay (NCI) are described below.

“And” between values parts separate entries of the source, which are not always exact repeats. Equal entries are not always repeated. Compounds without any hit were thinned out: in the full panel of roughly 83,000, 20% have a hit.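 Activity criterion: percent growth below 10, measured after cells in 96-well plates were exposed to a single compound concentration for 48 hours.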 A number with no mark means an inactive call. The source made the active and inactive calls.

For the assay, the system named is MDA-MB-468 breast. Briefly: NCI-60 one-dose screen, 48 h (100 = growth as untreated, 0 = no growth, -100 = all killed). Conditions: 10 µM unless noted.
With `Cc1cc(=O)n2nnc3c4ccccc4ccc3n12`, the growth is 15.5%. For the molecule `O=C1C=CC(=O)N1c1ccccc1`, the growth was 106%. Regarding `COc1cc(/C=C2/C=C(c3ccc(C(C)(C)C)cc3)N(CCc3ccc(S(N)(=O)=O)cc3)C2=O)cc(OC)c1OC`, the growth was 55.6%.

In the case of `Cc1cccc(Cl)c1N`, the growth was 110%. In the case of `COc1ccc(-c2cnnn2-c2nonc2-n2cccc2)cc1` it was 4.28% (active); in that of `Cn1c(SCC(=O)c2ccco2)nc2ccccc2c1=O`, 5.9% (active); in that of `CC(C)(Sc1cc(C(C)(C)C)c(OC(=O)CCCC(=O)O)c(C(C)(C)C)c1)Sc1cc(C(C)(C)C)c(OC(=O)CCCC(=O)O)c(C(C)(C)C)c1`, 54.1%. `O=[P@@]1(c2ccccc2)O[C@H](COCc2ccccc2)[C@@H](OCc2ccccc2)[C@H](OCc2ccccc2)[C@H]1NCc1ccccc1`: the growth was 14%. With `N#Cc1c2cccnc2c2nnc3cc(Cl)c(Cl)cc3n12` the figure was -56% (active). In the case of `COC(=O)c1cc(-c2cc(OC)c(OC)c(OC)c2)[nH]c1N/N=C/c1c(Cl)cccc1Cl` it was -9.15% (active); in that of `COc1cc2ncnc(Nc3ccc(S(=O)(=O)Nc4nccs4)cc3)c2cc1OCCCN1CCCC1`, 99.2%.

Regarding `Nc1c(C(=O)c2ccc(F)cc2)sc2nc3c(cc12)CCCC3`, the growth is 59.9%. With `CC1(C)N=C(N)N=C(N)N1c1cccc(CCCCc2ccccc2)c1` the figure was -57.7% (active); with `CCOC(=O)c1ccccc1NC(c1ccccc1)c1ccc2cccnc2c1O` (stereo not given), 8.19% (active); with `CC(=O)Oc1ccccc1C(=O)N=C1[Se]CCN1C(=O)c1ccccc1OC(C)=O`, -25.6% (active). As to `Cc1cccc2c(=O)c3c(sc12)c(NCCCN)nc1ccccc13`, the growth was -38.5% (active). In the case of `COc1cc2[nH]c(C(=O)c3cc(OC)c(OC)c(OC)c3)c(N)c2cc1C#CCO` it was 25.6%. As to `COc1cc2nc(Cl)nc(Nc3cccc(C4=Nc5c(N)nc(N)nc5NC(c5ccccc5)C4)c3)c2cc1OC` (stereo not given), the growth was 96.5%. With `CC(C)Cc1ccc(C(C)C(=O)NCc2c[nH]c3ccc(Cl)cc23)cc1` (stereo not given) the figure was 80.7%; with `O=C(/C=C/c1cccc(Br)c1)c1ccccc1`, 84.9%. For `CN1NC(c2ccccc2)NN(C)C1=O`, the growth is 108%. In the case of `COc1ccc(C(=O)CC(CC(=O)c2ccc(OC)cc2)c2c(C)nn(-c3ccccc3)c2Cl)cc1`, the growth is 96.4%. In the case of `NC1(CO)COC(c2ccccc2)OC1` (stereo not given) it was 99.7%; in that of `Fc1ccc(CNc2cccc3[nH]c(C(F)(F)F)nc23)cc1`, 99.7%; in that of `Cc1ccc(=O)[nH]n1`, 103% and 104%. In the case of `CSc1nc2c(c(=O)[nH]1)C(c1ccc(C)cc1)C=C(C(=O)O)N2` (stereo not given) it was 114%. Consider `C=CC(=O)Nc1cccc(Oc2nccc(Nc3nnc(-c4ccc(Br)cc4)s3)n2)c1`, for which the growth was 114%.

In the case of `O=C(O)c1cccc2c1Cc1cc([N+](=O)[O-])ccc1-2`, the growth was 113%. Regarding `COc1ccc(C2CC(c3cnccn3)=NN2)cc1OC` (stereo not given), the growth is 105%. As for `NC(N)=Nc1ccc(Oc2cccc(Nc3ccc(Br)c(C(F)(F)F)c3)c2)cc1`, the growth was -10.6% (active).

Regarding `Cc1ccc(C(=O)NN2C(=O)CSC2c2ccc(Cl)cc2)cn1` (stereo not given), the growth is 110%.

As to `O=C(Nc1ncc(Cc2ccccc2Cl)s1)c1cccs1`, the growth is 33.6%. As to `O=C(Nc1ccc(C(=O)/C=C/c2ccc(N3CCOCC3)cc2)cc1)Nc1ccc([N+](=O)[O-])cc1`, the growth is 91%. With `CCOC(=O)C1C(=O)C=C(c2cnccn2)CC1c1ccc(OC)c(OC)c1` (stereo not given) the figure was 108%; with `COc1ccc(OC)c(Cn2cc3c(c2)-c2oncc2CC3)c1`, 3.48% (active); with `CC(=O)N1N=C(c2ccc3c(c2)OCO3)CC1c1c(C)nn(-c2ccccc2)c1N(C)Cc1ccccc1` (stereo not given), 61.5%.

Take `CCCc1nn(C)c2c(=O)[nH]c(-c3cc(S(=O)(=O)N4CCN(C)CC4)ccc3OCC)nc12`: the growth was 110%. In the case of `COc1cccc(NC(=O)Nc2ccc(Nc3ncnc4[nH]c(C)c(C)c34)cc2)c1` it was 112%; in that of `NC(=O)N1N=C(c2cc3ccccc3oc2=O)CC1c1cn(-c2ccccc2)nc1-c1ccc(Cl)cc1` (stereo not given), 36.9%; in that of `Clc1ccc(CCC(Cn2ccnc2)Sc2c(Cl)cccc2Cl)cc1` (stereo not given), 36.9%.
